Source: PubChem BioAssay (several laboratories)
hiPSC survival – hiPSC single-cell survival enhancement | survival enhancement, % at 20 µM | ATPlite luminescence; 100% = ROCK inhibitor wells, 0% = DMSO | hit rate 0.044% among 360,000; in the data active = survival enhancement above about 18%;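 also: cells exposed to compounds for 16 hours before the ATP read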
CendR NRP1 mod – alters CendR peptide binding to human NRP-1; O14786; FAM-RPARPAR peptide binding to NRP-1, fluorescence polarization; inhibition, % at 25 µM; hit rate 0.85% among 360,000;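 active = inhibition or corrected inhibition above about 18%, plus a signal ratio from 0.5 to 1.5, limit read from the data, passing the limit was not always enough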
Target sequence (O14786 whole entry, looked up): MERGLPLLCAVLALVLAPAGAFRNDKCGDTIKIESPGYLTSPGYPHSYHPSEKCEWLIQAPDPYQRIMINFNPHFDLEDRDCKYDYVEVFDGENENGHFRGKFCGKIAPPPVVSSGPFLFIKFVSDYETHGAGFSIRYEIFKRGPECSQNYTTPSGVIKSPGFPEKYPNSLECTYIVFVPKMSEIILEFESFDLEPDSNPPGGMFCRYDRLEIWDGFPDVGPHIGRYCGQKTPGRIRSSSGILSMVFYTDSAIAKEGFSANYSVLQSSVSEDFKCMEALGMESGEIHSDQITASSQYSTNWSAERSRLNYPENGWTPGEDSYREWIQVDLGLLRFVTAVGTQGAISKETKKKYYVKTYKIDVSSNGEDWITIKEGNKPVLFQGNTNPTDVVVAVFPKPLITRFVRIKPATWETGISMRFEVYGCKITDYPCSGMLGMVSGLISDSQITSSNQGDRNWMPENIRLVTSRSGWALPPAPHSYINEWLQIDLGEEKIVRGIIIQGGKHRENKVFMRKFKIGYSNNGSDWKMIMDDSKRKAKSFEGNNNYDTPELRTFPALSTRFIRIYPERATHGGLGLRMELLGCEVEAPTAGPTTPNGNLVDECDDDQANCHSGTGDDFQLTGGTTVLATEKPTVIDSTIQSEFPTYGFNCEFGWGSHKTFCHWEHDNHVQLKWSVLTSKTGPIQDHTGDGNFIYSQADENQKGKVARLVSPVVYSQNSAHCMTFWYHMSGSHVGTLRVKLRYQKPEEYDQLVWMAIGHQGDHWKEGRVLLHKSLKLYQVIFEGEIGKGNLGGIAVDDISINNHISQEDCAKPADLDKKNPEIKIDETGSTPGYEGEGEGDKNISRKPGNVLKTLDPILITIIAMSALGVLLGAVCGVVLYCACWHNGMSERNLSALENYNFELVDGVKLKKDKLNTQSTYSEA
ARNT-TACC3 inh – disruptors of human ARNT/TACC3 interaction. AlphaScreen His-ARNT PAS-B/GST-TACC3 binding, luminescence; TACC3 fragment carries E629A point mutation. inhibition, % at 9.99 µM. hit rate 0.66% among 390,000. Q9Y6A5;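 active = mean inhibition of replicates at least 50% and at least half of replicates each reaching 50%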;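 also: 0% = complete ARNT plus TACC3 wells and 100% = ARNT alone without TACC3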
GSIS activator – GLuc luminescence reporter in INS-1E cells, primary screen for activators of glucose-dependent secretion of insulin. INS-1E GLuc reporter insulin secretion, 2-3 h. activation, % at 16.6 µM. hit rate 0.61% among 370,000;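 active = lowest replicate activation of at least 40%, so every replicate reaches that level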;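 also: 0% = median of neutral control wells and 100% = median of IBMX positive control wells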
ABCB6 inh MLPCN – blocks the human ABCB6 transporter; AID 602162; fluorescence ratio to DMSO, % at 10 µM; hit rate 0.19% among 360,000; K562-ABCB6 porphyrin accumulation, flow cytometry, 1 h; hits give low values;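 active = fluorescence ratio to DMSO below 75%, the collection mean minus 3 SD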;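 also: signal is porphyrin accumulated inside mitochondria; 100% equals median channel fluorescence of DMSO control wells; lower ratio means ABCB6 inhibition with less porphyrin fluorescence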
* marks the source's active call; other numbers are inactive results; nt = not tested or not shown. Hits are enriched below; roughly 1.8% of the tested compounds scored in any of these assays.

SMILES	hiPSC survival	CendR NRP1 mod	ARNT-TACC3 inh	GSIS activator	ABCB6 inh MLPCN
Cn1c(COc2ccc(F)cc2)nc2ccccc21	0	23*	-2	7	96
CN(C)C(=O)C[C@@H]1CC[C@@H]2[C@H](COc3ccc(NC(=O)C4CCCC4)cc3C(=O)N2C)O1	nt	nt	nt	18	nt
COC(=O)c1ccc(Cn2c(O)c(N=NC(N)=S)c3ccccc32)o1	0	-6	-9	64*	100
Cc1nc(=O)c(-c2ccccc2)c(C)n1-c1ccc(C(=O)O)cc1	0	-4	-8	nt	93
Cc1noc(C)c1S(=O)(=O)N(C)C[C@@H]1OCCCC[C@@H](C)Oc2ccc(NC(=O)NC3CCCCC3)cc2C(=O)N([C@@H](C)CO)C[C@@H]1C	nt	nt	-6	-11	nt
CC(C)CCN1CCC(n2nccc2NC(=O)c2ccc3c(c2)OCO3)CC1	0	35*	2	2	100
COc1ccccc1-c1nc(SCC(=O)Nc2ccccc2)n[nH]1	0	6	-8	-5	99
O=C(CSc1ccc2nnc(-c3ccccn3)n2n1)Nc1nccs1	0	-6	60*	10	102
CC(NC(=O)c1ccc2nc[nH]c2c1)c1ccccc1 (centres undefined)	1	5	3	19	102
O=C(C[C@@H]1CC[C@@H]2[C@H](COC[C@@H](O)CN2C(=O)c2ccccn2)O1)NC1CCC1	nt	nt	8	7	nt
COc1ccccc1NC(=S)N(Cc1ccco1)Cc1cc2cccc(C)c2[nH]c1=O	0	40*	-6	-29	92
Nc1cc(S(=O)(=O)O)cc([N+](=O)[O-])c1O	-1	28*	-1	-2	99
N#Cc1cccc(-c2ccc3c(c2)[C@@H]2[C@@H](CCN2C(=O)c2ccncc2)[C@@H](CO)N3)c1	nt	nt	10	20	nt
COc1ccccc1N(C)S(=O)(=O)c1ccc(C(=O)NCC(C)C)cc1	-1	6	6	nt	113
Cn1c(N)c(S(=O)(=O)N2CCN(c3ccccc3Cl)CC2)c(=O)n(C)c1=O	0	27*	10	-8	101
CCCC#Cc1ccc2c(c1)[C@H]1[C@H](CCN1S(=O)(=O)c1ccc(F)cc1)[C@@H](CO)N2	nt	nt	nt	-16	nt
CC(=O)Nc1cccc2c1O[C@@H](CN(C)S(C)(=O)=O)[C@H](C)CN(C)C2=O	nt	nt	nt	18	nt
C[C@@H]1CN([C@@H](C)CO)C(=O)c2cc(/C=C/c3ccccc3)cnc2O[C@@H]1CN(C)C(=O)NC1CCCCC1	nt	nt	-1	-33	nt
Cc1noc(C)c1S(=O)(=O)Nc1ccc2c(c1)C(=O)N([C@@H](C)CO)C[C@H](C)[C@@H](CN(C)C(=O)Nc1ccccc1)OCCCC[C@H](C)O2	nt	nt	2	-23	nt
CC(=O)c1cccc(S(=O)(=O)N2CCC(C(=O)O)(c3ccccc3)CC2)c1	2	24*	-6	13	106
CCOC(=O)C1=C(O)C(=O)N(c2ccc(S(N)(=O)=O)cc2)C1c1cccc([N+](=O)[O-])c1 (centres undefined)	0	15	-5	-5	99
Cc1nc2ccccc2c2nc(N)nn12	-2	13	7	nt	109
O=C(N/N=C/c1c(O)n(-c2ccc(Cl)cn2)c(=O)c2ccccc12)c1ccncc1	6	-192	42*	-6	110
O=C(NC1CCCCC1)[C@H]1[C@H](CO)[C@H]2Cn3c(cccc3=O)[C@@H]1N2CC1CCCCC1	nt	nt	nt	7	nt
O=c1[nH]n2c(C(F)(F)F)cc(C3CC3)nc2c1N=Nc1ccccc1	-1	24*	2	-3	100
SMILES	hiPSC survival	CendR NRP1 mod	ARNT-TACC3 inh	GSIS activator	ABCB6 inh MLPCN
Cc1cc(C(=O)COC(=O)c2ccc([N+](=O)[O-])o2)c(C)n1CC1CCCO1 (centres undefined)	-1	-5	11	-14	97
OCC[C@@H]1C[C@@H](O)[C@H](O)[C@@]2(CCCc3ccccc3O2)O1	-4	25*	-3	-5	95
COC(=O)CCCC1=CC2=C(c3ccccc3)C(=O)C(C)(OC(=O)C3CCCC3)C(=O)C2=CN1CC1CC1 (centres undefined)	-2	6	-7	11	114
CC(=O)NC(c1ccc(Cl)cc1)c1ccc2cccnc2c1O (centres undefined)	1	0	27	nt	101
OCC[C@H]1C[C@H](O)[C@@H](O)[C@]2(CCCO2)O1	5	38*	2	13	99
CN1[C@@H]2Cn3c(ccc(-c4cccnc4)c3=O)[C@H]1[C@@H](C(=O)NCCc1ccccc1)[C@@H]2CO	nt	nt	nt	-7	nt
CCN(CC)c1ccc2cc(NC(=O)CCC(=O)O)c(=O)oc2c1	-3	50*	1	-7	98
CO/N=C/c1ccc(N2CCOCC2)c([N+](=O)[O-])c1	-1	9	-1	-4	97
O=C(Nc1nc2ccccc2[nH]1)c1ccc(Cl)c(S(=O)(=O)N2CCCC2)c1	-2	34*	25	nt	99
CCn1cc(C(=O)N2CCN(C(=O)c3ccco3)CC2)c2cc(OC)c(OC)cc2c1=O	-2	24*	5	nt	90
O=C(CC12CC3CC(CC(C3)C1)C2)N/N=C/c1ccncc1	-2	18*	0	5	96
COc1ccc(OC)c(N(CC(=O)NN=C2CCN(C)CC2)S(=O)(=O)c2ccccc2)c1	0	2	-6	93*	99
Cc1ccc2c(c1)c(=O)c1c3n2CCN(C(=O)CCl)C3CC1 (centres undefined)	-1	26*	7	nt	95
O=C(C[C@H]1CC[C@@H]2[C@H](COC[C@@H](O)CN2C(=O)Nc2ccc(F)cc2)O1)NCCc1ccccc1	nt	nt	-5	-6	nt
C[C@H](CO)N1C[C@H](C)[C@H](CN(C)C(=O)Nc2ccnc(N3CCOCC3)c2)OCc2ccccc2-c2ccccc2C1=O	nt	nt	12*	8	nt
COc1cc(NS(=O)(=O)c2ccc(C)c(C)c2)c(OC)cc1Cl	-1	27*	-5	nt	98
CCC(CC)N1CCN(CC2CC=CCC2)CC1 (centres undefined)	1	23*	-5	2	106
CNC(=S)N1N=C(c2ccc(Br)cc2)CC1c1ccc(N(C)C)cc1 (centres undefined)	2	32*	-5	-3	94
CN(C)C(=O)c1ccc(-c2ccc([C@@H]3[C@H]4CN(C(=O)C5CCCC5)CCCCN4[C@H]3CO)cc2)cc1	nt	nt	-3	nt	nt
O=C(N/N=C/c1ccccc1O)c1ccncc1	0	-6	66*	14	103
CCCCc1c(O)c2ccccc2[nH]c1=O	4	17	-20	nt	100
CN1C(=O)CC2(C)C1=CCc1scnc12 (centres undefined)	0	19*	nt	-8	104
C[C@@H]1CN([C@@H](C)CO)C(=O)c2cc(C#Cc3ccc(F)cc3)cnc2O[C@H]1CN(C)S(C)(=O)=O	nt	nt	-7	6	nt
Cc1ccc(/C(N)=N/OC(=O)c2ccc(Cl)cc2Cl)cc1	-4	52*	-8	8	113
Cc1ccccc1/C=C/c1nc2ccccc2c(=O)n1Cc1ccccc1	-2	-7	1	3	99
